These sequences were tested on RXRa homodimer (NR concentration 180 nM) (assay: PBM binding z-score (relative to random genomic background probes); higher = stronger binding; sequences stand for … in GC…GCGATTGACAGCGTAGAATGAAGG).
In short: (§1)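 Regression normalization was applied to scanned fluorescence from custom Agilent 4×180K protein-binding microarrays. Before scanning, arrays were incubated 1 h with ligand-free nuclear receptor dimers, and binding was detected with antibodies against each partner (one per run). Binding z-scores use the random background probes as reference.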

Sequence | PBM binding z-score
AGAACGAGGGCAAAGAGTTGATAGCACGGGTGGC | 1.14
CAAACTAGGTCACGAAAGGTCTAAGTCGAATGAC | 4.23
GATACAGGGTCAGCTAGCGGCCAGAGTATGGAAA | 4.36
TCTTCTAGATCAACAGGAGGTTAAGAAAGATCGA | 1.01
TCTCGGAGGACACGAAAGGTCACAGCTCGACATC | 6.3
ACTATTAGTTGACTTACGGCAACCGATACGACGC | 0.39
TCTATTTGGTCACGGAGGTCACACACGACGGGTA | 5.34
TCTCGGAGGACACGACAGGTCAGAGCTCGACATC | 1.41
TGAAAGAGGTTAAAGATCAGGGAACGTGGCGTCG | 4.19
CAAACTAGGTTAAGGTCAAAGTCGGTTTGTGCCA | 5.29
AATACAGGGTCATCGTAGGCGAGAGTACGCACAG | 6.54
CTCGAAAGGTCGGGCTCAGGTGAGTATACCAAAC | 3
ATCGAAAGGTCGACGAGGCGAGTATACACCGTTT | 4.22
CCGACTGGGGCATAAGGTTTCCATAAGCCAGCCC | -0.0441
CCTAGCAGGCCAGGGTTACTCAAGCATTTCGCTT | 0.113
TTACCCAGGTGAAAGGTCGTTGATGCACGCCTTG | 4.51
CGTACTAGGTCAAGGACAGTGAATCTCCGCACGC | 2.53
ACTAGCAGGCCAAGTGTGGGTCACTCAAACAAAG | 0.982
CCAGACAGGTGAAAGATAACTCAGTCTGGTACGC | 0.775
CCTGTTAGGTCAATGGTCAGCTAAAGCAGCTCGC | 2.63

Sequence | PBM binding z-score
AGTCAAAGTTCAGGACGTGGTAACGTAAAGCACG | 2.67
CGTCCAAGGTCAGAGAGGTCAGAGAATGCCGAGT | 6.16
AGAACGAGGGCACGCAGAGTTGATAGCAGAGTAG | 1.73
GCTGCTAGGTGAGGTTGGTCAGCTAACGGGTACG | -0.532
GCAGACAGGTGAAACCCAGGTAACTCAGGGTGGC | 0.749
TGAATGCGGTTATAAGATCAGGGAACGTTGCAAA | -0.0523
ACTAGTTGGTCAGCTGAGGTCACAGACAATTCGG | 4.37
TCTCGGAGGACACGAAAGGTCAGAGCCCGACATC | 3.95
GTACCGAGGTGAATAGGTCGTTGATGAGTAGGCG | 2.11
CGTCCAAGGTCTTAGGAGGTCAGTGAAGACAGAT | 2.01
GGAACGAGGACATTCGAGTTGATAGCATGGCGAT | 0.11
ACCGAAAGGTCGTGAGGTGAGTATACAGAAAGGC | 5.25
CGTCCAAGGTCAATGCTAGTTCAGTGAAAGCATT | 4.84
ATCGAAAGGTCGAGGTGAGTATGGAGAAAGGGAA | 4.17
TCAGACAGGTGAAGATAACTCAGGTACGCAGTCG | 1.13
CCTACTGGGCCATCAGGTCATTAATATCAACGTT | 0.85
CAAACTAGCTCAAGAGGTCAAAGTCCGCTTCCCG | 5.51
TCATATAGGTAAATGCTAGGTGTAAGTCCGATCT | 0.608
TGAACGAGGTTATAAGATCAGGGAACGTTGCAAA | 2.02
CCTACTGGGCCAAAGGTAATTGATTCCAATGCTC | 0.00386

These sequences were tested on THRa:RXRa (NR concentration 90 nM, RXRa partner concentration 90 nM) in the same assay as above.
In short: as §1

Sequence | PBM binding z-score
AGAACGAGGGCAAAGAGTTGATAGCACGGGTGGC | 0.917
CAAACTAGGTCACGAAAGGTCTAAGTCGAATGAC | 4.1
GATACAGGGTCAGCTAGCGGCCAGAGTATGGAAA | 2.56
TCTTCTAGATCAACAGGAGGTTAAGAAAGATCGA | 0.77
TCTCGGAGGACACGAAAGGTCACAGCTCGACATC | 4.29
ACTATTAGTTGACTTACGGCAACCGATACGACGC | 0.386
TCTATTTGGTCACGGAGGTCACACACGACGGGTA | 3.82
TCTCGGAGGACACGACAGGTCAGAGCTCGACATC | 2.96
TGAAAGAGGTTAAAGATCAGGGAACGTGGCGTCG | 1.63
CAAACTAGGTTAAGGTCAAAGTCGGTTTGTGCCA | 4.54
AATACAGGGTCATCGTAGGCGAGAGTACGCACAG | 4.45
CTCGAAAGGTCGGGCTCAGGTGAGTATACCAAAC | 3.46
ATCGAAAGGTCGACGAGGCGAGTATACACCGTTT | 2.48
CCGACTGGGGCATAAGGTTTCCATAAGCCAGCCC | -7.82e-06
CCTAGCAGGCCAGGGTTACTCAAGCATTTCGCTT | 0.382
TTACCCAGGTGAAAGGTCGTTGATGCACGCCTTG | 3.2
CGTACTAGGTCAAGGACAGTGAATCTCCGCACGC | 3.22
ACTAGCAGGCCAAGTGTGGGTCACTCAAACAAAG | 1.44
CCAGACAGGTGAAAGATAACTCAGTCTGGTACGC | 0.125
CCTGTTAGGTCAATGGTCAGCTAAAGCAGCTCGC | 3.16

Sequence | PBM binding z-score
AGTCAAAGTTCAGGACGTGGTAACGTAAAGCACG | 2.37
CGTCCAAGGTCAGAGAGGTCAGAGAATGCCGAGT | 4.53
AGAACGAGGGCACGCAGAGTTGATAGCAGAGTAG | 1.94
GCTGCTAGGTGAGGTTGGTCAGCTAACGGGTACG | 0.337
GCAGACAGGTGAAACCCAGGTAACTCAGGGTGGC | 2.18
TGAATGCGGTTATAAGATCAGGGAACGTTGCAAA | -0.183
ACTAGTTGGTCAGCTGAGGTCACAGACAATTCGG | 4.99
TCTCGGAGGACACGAAAGGTCAGAGCCCGACATC | 3.67
GTACCGAGGTGAATAGGTCGTTGATGAGTAGGCG | 2.15
CGTCCAAGGTCTTAGGAGGTCAGTGAAGACAGAT | 4.13
GGAACGAGGACATTCGAGTTGATAGCATGGCGAT | 2.2
ACCGAAAGGTCGTGAGGTGAGTATACAGAAAGGC | 3.48
CGTCCAAGGTCAATGCTAGTTCAGTGAAAGCATT | 3.91
ATCGAAAGGTCGAGGTGAGTATGGAGAAAGGGAA | 2.84
TCAGACAGGTGAAGATAACTCAGGTACGCAGTCG | 0.737
CCTACTGGGCCATCAGGTCATTAATATCAACGTT | 2.99
CAAACTAGCTCAAGAGGTCAAAGTCCGCTTCCCG | 3.66
TCATATAGGTAAATGCTAGGTGTAAGTCCGATCT | 0.0134
TGAACGAGGTTATAAGATCAGGGAACGTTGCAAA | 1.43
CCTACTGGGCCAAAGGTAATTGATTCCAATGCTC | 0.0403

— the supplement of paper PMC6555819
